The source of these data is PubChem BioAssay AID588436 (Broad Institute, 2011).

Hit rate of the full screen: of about 350,000 compounds, about 550 (0.16%) were called active. Many of the other results were omitted from the sample, so actives are more common in it than they were. A number with no mark means an inactive call. Cut-off read from the data, not from the text of the source: active = activation mostly above about 9.7% (no sharp cut-off); inconclusive = no clear call, values can overlap the other calls; inactive = mostly below about 3.7%.

The assay in a line: inducers of Vibrio cholerae quorum light production without autoinducers, primary screen, BH1578 luxS cqsA deficient, single point (AID 588436). Conditions: V. cholerae BH1578 lux reporter, luminescence, 6 h, at 18.7 µM; active compounds read high.
As for `O=C(NCc1cccs1)c1ccc(CS(=O)Cc2ccccc2Cl)o1` (stereo unspecified), the activation is -3.95%. Under `CC1CN(C(=O)CN2C(=O)NC(C)(c3ccccc3)C2=O)CC(C)O1` (stereo unspecified) stands “inactive”; under `O=C(O)C1CCCN1c1nc(Cl)ccc1[N+](=O)[O-]` (stereo unspecified), “inactive”. Next, `O=c1cc(CO)oc(C(Nc2cccc([N+](=O)[O-])c2)c2ccccn2)c1O` (stereo unspecified): -0.237%. Next, `CCOC(=O)C1(CCOc2ccccc2)CCN(Cc2cc(OC)cc(OC)c2)CC1`: 21.2% (active); `O=C(O)CCCCCCCCc1cn(CN2C(=O)c3ccccc3C2=O)nn1`: -0.601%.

As for `CN(C)c1ccc(CSc2ccccc2)cc1`, the activation entry is “inactive”.

`COc1ccc(Cl)cc1NC(=O)COC(=O)c1ccc(Br)o1`: the activation is 78.5% (active).

For `Cn1nnnc1NCc1ccc(Cl)c(Cl)c1`, the activation result is “inactive”.

`O=C(c1cccs1)n1nc(NCc2ccccc2)nc1NCc1ccccc1`: the activation was -0.325%. Under `Cc1cc(C)c(S(=O)(=O)N(C)CC(=O)NCC2CCCO2)c(C)c1` (stereo unspecified) stands -0.212%. Under `CC(NC(=O)COC(=O)C1CCN(S(=O)(=O)c2ccccc2C(F)(F)F)CC1)c1ccccc1` (stereo unspecified) stands -0.574%. Consider `CN(C)/C=C/c1c(C#N)c(=O)ncn1Cc1ccccc1`, for which the activation entry is “inactive”. Under `Oc1ccc(CNc2ccccc2O)cc1` stands -0.266%; under `CCC(=O)N1c2ccc(S(=O)(=O)NCc3ccco3)cc2CC1C` (stereo unspecified), -0.345%; under `Cc1ccc(C(=O)Cc2nnc(C)s2)cc1`, -0.621%. Under `CCc1cccc2c(=O)c(C(=O)NCCCOC)c[nH]c12` stands “inactive”; under `O=C(NC1CCN(C(=S)NCc2ccco2)CC1)c1ccc(F)cc1`, “inactive”.

As for `COC(=O)C1=C(C)N(c2ccc(C)cc2)/C(=C/c2ccc(O)cc2)C1=O`, the activation was -0.588%. Next, `COCC1CCCCN1C(=O)c1cc(COc2ccc(C)c(C)c2)on1` (stereo unspecified): “inactive”; `COc1ccc(NC(=O)CN2C(=O)C(c3ccccc3)=NC23CCCCCC3)cc1OC`: -0.396%. Under `CCN(CC(=O)NCc1ccc(Cl)cc1)C(=O)CSc1ccccc1` stands 39.3% (active); under `CCOC(=O)c1nnn(-c2nonc2-n2cccc2)c1CN1CCC(C(=O)OCC)CC1`, “inactive”.

For `Cc1ccnc(NC(=O)CCC(=O)N(CC(=O)NCc2ccccc2)Cc2ccco2)c1`, the activation is -0.537%.

On to `COc1ccccc1-c1cnn2c(N3CCOCC3)cc(C)nc12`, for which the activation is -0.198%.

`COc1ccc(CNS(=O)(=O)c2ccc(NC(=O)N3CCCCC3)cc2)cc1`: the activation entry was “inactive”. As to `COc1ccc(CC(=O)c2ccc(O)cc2O)cc1OC`, the activation was 1.54%. Next, `COc1cc(N/C=C2\CC(=O)NC(C)=C2C#N)cc(OC)c1OC`: -0.38%. Under `CN(CCc1ccccc1)c1ccc([N+](=O)[O-])cn1` stands “inactive”. As for `C=CCn1cc(-c2cccc(C(F)(F)F)c2)cc(C#N)c1=O`, the activation is -4.13%.

Consider `Cc1noc(C)c1S(=O)(=O)N(C)Cc1ccccc1`, for which the activation result was “inactive”. Regarding `CC(C)c1ccc(NC(=O)CCN2C(=O)c3ccc([N+](=O)[O-])cc3C2=O)cc1`, the activation is -0.342%. Next, `O=C(Nc1ccc(F)cc1)c1cc2c(s1)CCCC2`: 0.953%; `CCNC(=S)Nc1ccc(OC(F)(F)F)cc1`: 20.7% (active); `O=C(Nc1ccc2c(c1)CCC2)c1cccc(S(=O)(=O)Nc2ccccc2Cl)c1`: 0.69%. Next, `CC(=O)Nc1ccc(Oc2ccc3c(c2)C(=O)NC3=O)cc1`: 0.165%; `CCCc1ccc(C(=O)[C@@H]2[C@@H](C(C)=O)N3c4ccc(F)cc4C=C[C@@H]3[C@@]23C(=O)Nc2ccccc23)cc1`: -0.383%; `Cc1cccc(C(=O)OCC(=O)NCC(C)C)c1O`: 302% (active).

For the compound `CCNC(=O)C1(C)CCN(Cc2ccc(C(=O)OCC)o2)C1` (stereo unspecified), the activation was -0.406%. Under `COc1ccc(N2C(=O)NC(NS(=O)(=O)c3ccc(Cl)cc3)(C(F)(F)F)C2=O)cc1` (stereo unspecified) stands 0.575%; under `O=C(Nc1ccc2oc(-c3ccccc3F)nc2c1)c1ccco1`, 0.203%. With `Cc1onc(-c2ccccc2)c1C(=O)N1CCN(S(=O)(=O)c2ccccc2C(F)(F)F)CC1`, the activation was -0.206%. Next, `Cc1cccc(-n2c(SCC(=O)Nc3cccc(S(=O)(=O)NC4=NCCCCC4)c3)nc3ccccc3c2=O)c1C`: -0.796%; `CCOc1ccc(OCc2cccc(C(=O)N(CC)CC)c2)cc1`: -0.345%. Next, `CCNc1nc(NCC)nc(N(C)n2cnnc2)n1`: -0.319%; `Cc1cc(C)c(C#N)c(SCC(=O)NN2CC(=O)N(c3ccccc3F)CC2=O)n1`: 2.85%; `Cc1ccc(C)c(NC(=O)c2cc(-c3cc(C)cc(C)c3O)n[nH]2)c1`: 1.16%. Consider `Cc1sc2nc(COC(=O)C(NC(=O)c3ccc(Cl)cc3Cl)C(C)C)[nH]c(=O)c2c1C` (stereo unspecified), for which the activation is -0.176%. As to `COc1cccc(NC(=O)COC(=O)/C=C/c2ccco2)c1`, the activation result is “inactive”. Turning to `Cc1nc(-c2ccccc2)cn2c1nc1ccccc12`, the activation result is “inactive”. Next, `O=C(CN1CCC(O)(c2cccc(C(F)(F)F)c2)CC1)NCCc1ccccc1`: 277% (active); `CNC(=O)N1c2ccccc2C=Cc2ccccc21`: -0.261%; `Cc1ccc(CNC(=O)C2CCCN2S(=O)(=O)c2ccc3c(c2)C(C)(C)C(=O)N3C)cc1` (stereo unspecified): -0.135%. Next, `COc1ccccc1C(=O)NC(=O)COC(=O)C1CC1`: 0.621%; `CN(CC(=O)NC1CCCCC1)S(=O)(=O)c1cccc2cccnc12`: -0.233%; `Cc1ccc(Cl)cc1NC(=O)C1CCCN(c2cnccn2)C1` (stereo unspecified): -2.5%. Turning to `CCOP(=O)(OCC)C(Nc1cccc(C)c1)c1ccc(F)cc1` (stereo unspecified), the activation was -0.244%. Next, `CCn1nnc2cc(C(=O)Nc3ccc(C(=O)OC(C)C)cc3)ccc21`: “inactive”; `COC(=O)CN1C(=O)C(C)(C)Oc2ccc(C(=O)Nc3cccc(OC)c3)cc21`: -0.813%; `CC(C)CC(N=C1NC(C)(C)Cc2ccccc21)C(=O)O` (stereo unspecified): -0.478%. As to `OCCN1CCN(CCO)C1=S`, the activation was -0.805%. Under `CCCCNC(=O)Cn1nc(C)c(S(=O)(=O)N2CCOCC2)c1C` stands “inactive”; under `CC(C[N+](C)(C)C)OC(N)=O` (stereo unspecified), “inactive”. Under `NNC(=O)c1nnn(-c2nonc2N)c1CN1CCCC1` stands 67.1% (active); under `O=C(C1CCCN(S(=O)(=O)c2ccccc2)C1)N1CCN(c2ccc(F)cc2)CC1` (stereo unspecified), “inactive”. Under `O=C(Nc1ccc2oc(-c3ccc4ccccc4c3)nc2c1)c1cccs1` stands 25% (active); under `COc1ccc(C)cc1NC(=O)NCCCCc1ccccc1`, “inactive”. For the compound `OC[C@@H]1CN(Cc2cccs2)C[C@H](n2cnc3c(Nc4ccccc4)ncnc32)O1`, the activation was -0.66%. Under `Cc1cccc(-c2oc3ccc(-c4ccc5c(c4)OCO5)cc3c2C#Cc2cncn2C)c1` stands -1.22%; under `COC(=O)C1=C(C)N=C2SC(C)C(=O)N2C1/C=C/c1ccccc1` (stereo unspecified), “inactive”. On to `O=C(COC(=O)CNC(=O)C1CCCCC1)NCc1ccccc1`, for which the activation result was “inactive”. Under `Cc1ccc(-c2nc(CS(=O)(=O)CC(=O)NCc3ccc4c(c3)OCO4)c(C)o2)cc1` stands -0.345%; under `COC(=O)Cc1ccc(OCC(=O)Nc2ccc(OC(F)(F)F)cc2)cc1`, -0.392%. Take `CC(C)n1ncc2c(C(=O)N3CCN(Cc4cccs4)CC3)cc(C3CC3)nc21`: the activation was -0.459%. Next, `Cn1c(C(=O)O)ccc1S(=O)(=O)N(Cc1ccccc1)Cc1ccccc1`: “inactive”; `COc1ccc(Cl)cc1NC(=O)CN(C)Cc1ccc(OC)c(OC)c1`: -0.294%; `COC(=O)C1=C(C)NC(=O)NC1/C=C/c1ccccc1` (stereo unspecified): 33.3% (active). Under `CCCCn1nnnc1NCc1cc(OC)c(OC)c(OC)c1` stands “inactive”; under `Cc1ccc(SCC(=O)Nc2nncs2)cc1`, “inactive”; under `CC(C)(C)c1ccc(/C=C2\Oc3c(ccc(O)c3CN3CCN(CCO)CC3)C2=O)cc1`, -0.166%. Next, `O=C(NCc1ccc(Cl)cc1)C(=O)NCC1CCCN1S(=O)(=O)c1cccs1` (stereo unspecified): “inactive”; `O=S(=O)(NC1CCCCC1)c1ccc(F)c2ccccc12`: -0.148%; `COc1ccc(NC(=O)CN(C)C(=O)CNC(=O)C2CCCCC2)cc1`: 1.72%. Turning to `COc1cccc(N(C(=O)CNC(=O)c2ccco2)C(C(=O)NC2CCCCC2)c2cccnc2)c1` (stereo unspecified), the activation is 0.162%. Turning to `C/C(=N\NS(=O)(=O)c1cccc([N+](=O)[O-])c1)c1cc2ccccc2o1`, the activation was -2.5%. Next, `c1ccc(Cc2cc[n+](Cc3ccccc3)cc2)cc1`: -0.465%. Next, `O=C(O)CCSc1nnc(-c2ccccc2)n1-c1ccccc1`: 4%; `Cc1c(C#N)c2ncn(CC#N)c(=O)c2n1-c1ccccc1`: 25% (active); `CC(=O)OCC(COC(C)=O)OC(C)=O`: -1.4%. Next, `O=C(Nc1ccccc1C(=O)N1CCOCC1)c1ccc(Cl)cc1`: -0.216%; `CC(=O)Cn1cnc2c(cnn2-c2ccccc2)c1=O`: “inactive”; `Cc1cc(C(=O)OCC(=O)Nc2ccccc2Cl)c(C)o1`: 11.9%.

As for `CN(CC(=O)Nc1ccc(OC(F)(F)F)cc1)C(=O)C1CCC1`, the activation is 18.8% (active). Next, `COc1ccc2c(c1)c(C(=O)N/N=C/c1cccs1)c(C)n2C`: -0.575%; `CCOc1ccc(Oc2nc(C)cc(OC)n2)nn1`: -0.469%; `COc1ccc(OCc2cn3c(C)cc(C)nc3n2)cc1`: 126% (active).
